Inconclusive results are not listed. Activity calls are given as the source filed them. The call rests on the fitted dose curve; in most records, active means well fitted curve in the direction sought with a large enough effect; inconclusive means small, poorly fitted or top-dose-only effect, or another doubt; inactive means no such curve, though single readings can be large; an effect the other way counts as inactive or inconclusive.
Key:
HACAT = assay: qHTS assay to identify novel small-molecules to repurpose for Merkel cell carcinoma treatment (AID 1296009); conditions: MCC and control cell lines, CellTiter-Glo viability, 72 h; at 44.8 µM (top of the series) unless noted; further: nearly all actives have a fitted effect of over 60% in size
Outline: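 After compound transfer in DMSO, plates were kept 72 hr at 37 degree celsius. Luminescent ATP signal from CellTiter-Glo served as viability measure, normalized against DMSO and no-cell controls.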

C33A = assay: Primary qHTS to identify gynecologic anti-cancer compounds using libraries of approved drugs and bioactive compounds (AID 1345084); conditions: Gynecologic cancer cell panel viability, ATPlite luminescence, 48 h; series mostly up to 57.5 µM; further: on the % scale 0 is the no-effect control and ±100 the full control effect; nearly all actives have a fitted effect of over 55% in size
Outline: (§1)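 48 h compound exposure at 37 C, 5% CO2; five-point qHTS. ATPlite luminescence readout of cell ATP.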

CAOV3 = assay: as above; conditions: Gynecologic cancer cell panel viability, ATPlite luminescence, 48 h; series mostly up to 57.5 µM
Outline: as §1

CASKI = assay: as above; conditions: Gynecologic cancer cell panel viability, ATPlite luminescence, 48 h; series mostly up to 57.5 µM
Outline: as §1

Es-2 = assay: as above; conditions: Gynecologic cancer cell panel viability, ATPlite luminescence, 48 h; series mostly up to 57.5 µM
Outline: as §1

HeLa = assay: as above; conditions: Gynecologic cancer cell panel viability, ATPlite luminescence, 48 h; series mostly up to 57.5 µM
Outline: as §1

Hek293T = assay: as above; conditions: Gynecologic cancer cell panel viability, ATPlite luminescence, 48 h, control line for the selectivity index; series mostly up to 57.5 µM
Outline: as §1

JEG-3 = assay: as above; conditions: Gynecologic cancer cell panel viability, ATPlite luminescence, 48 h; series mostly up to 57.5 µM
Outline: as §1

OV90 = assay: as above; conditions: Gynecologic cancer cell panel viability, ATPlite luminescence, 48 h; series mostly up to 57.5 µM
Outline: as §1

PA-1 = assay: as above; conditions: Gynecologic cancer cell panel viability, ATPlite luminescence, 48 h; series mostly up to 57.5 µM
Outline: as §1

Tov-21-G = assay: as above; conditions: Gynecologic cancer cell panel viability, ATPlite luminescence, 48 h; series mostly up to 57.5 µM
Outline: as §1

Tov112D = assay: as above; conditions: Gynecologic cancer cell panel viability, ATPlite luminescence, 48 h; series mostly up to 57.5 µM
Outline: as §1

SKOV3 = assay: as above; conditions: Gynecologic cancer cell panel viability, ATPlite luminescence, 48 h; series mostly up to 57.5 µM
Outline: as §1

C/C=C(\C)C(=O)OC[C@H]1O[C@@H](O[C@H]2[C@@H](O[C@H]3O[C@H](CO)[C@@H](O)[C@H](O)[C@H]3O[C@@H]3O[C@H](CO)[C@@H](O)[C@H](O)[C@H]3O)O[C@H](COC(=O)/C(C)=C/C)[C@@H](O)[C@@H]2O)[C@H](O)[C@@H](O)[C@@H]1O
inactive: outcome (HACAT) inactive [at 9.27 µM] | activity change, negative = cytotoxicity (C33A) 7.95% [at 11.6 µM] | activity change, negative = cytotoxicity (CAOV3) 13.6% [at 11.6 µM] | activity change, negative = cytotoxicity (CASKI) -6.51% [at 11.6 µM] | activity change, negative = cytotoxicity (Es-2) -0.184% [at 11.6 µM] | activity change, negative = cytotoxicity (HeLa) -3.59% [at 11.6 µM] | activity change, negative = cytotoxicity (Hek293T) 2.97% [at 11.6 µM] | activity change, negative = cytotoxicity (JEG-3) -0.345% [at 11.6 µM] | activity change, negative = cytotoxicity (OV90) 4.16% [at 11.6 µM] | activity change, negative = cytotoxicity (PA-1) 4.96% [at 11.6 µM] | activity change, negative = cytotoxicity (Tov-21-G) -10% [at 11.6 µM] | activity change, negative = cytotoxicity (Tov112D) -8.88% [at 11.6 µM]

COC(=O)c1cc(OC)cc(OC)c1C(=O)c1c(OC)cc2c(c1O)C1CCC(O)C(C)(O2)O1 (stereo unspecified)
inactive: outcome (HACAT) inactive [at 17.4 µM] | Potency (C33A) | Potency (CAOV3) | outcome (CASKI) | Potency (Es-2) | Potency (HeLa) | Potency (Hek293T) | Potency (JEG-3) | Potency (OV90) | Potency (PA-1) | Potency (Tov-21-G) | Potency (Tov112D)

CCCCC(=O)N1c2ccccc2NC2=C(C(=O)CCC2)C1c1ccccc1Cl (stereo unspecified)
inactive: outcome (HACAT) | Potency (C33A) | Potency (CAOV3) | outcome (CASKI) | Potency (Es-2) | Potency (HeLa) | Potency (Hek293T) | Potency (JEG-3) | Potency (OV90) | Potency (PA-1) | Potency (Tov-21-G) | Potency (Tov112D)

CC(=O)OC1CC(=O)C2(C)C3CC4=C(OC(C)CC4=O)OC3(C)CCC2C1(C)C (stereo unspecified)
inactive: outcome (HACAT) inactive [at 17.4 µM] | Potency (C33A) | Potency (CAOV3) | outcome (CASKI) | Potency (Es-2) | Potency (HeLa) | Potency (Hek293T) | Potency (JEG-3) | Potency (OV90) | Potency (PA-1) | Potency (Tov-21-G) | Potency (Tov112D)

C[C@@H]1O[C@@H](O[C@H]2[C@H](O)[C@@H](O)[C@H](OC(=O)[C@]34CCC(C)(C)C[C@H]3C3=CCC5[C@@]6(C)CC[C@H](O[C@@H]7O[C@H](C(=O)O)[C@@H](O)[C@H](O)[C@H]7O)C(C)(C)C6CC[C@@]5(C)[C@]3(C)CC4)O[C@@H]2CO)[C@H](O)[C@H](O)[C@H]1O (stereo partly specified)
inactive: outcome (HACAT) inactive [at 9.27 µM] | activity change, negative = cytotoxicity (C33A) -8.12% [at 11.6 µM] | activity change, negative = cytotoxicity (CAOV3) -25.2% [at 11.6 µM] | activity change, negative = cytotoxicity (CASKI) 5.01% [at 11.6 µM] | activity change, negative = cytotoxicity (Es-2) -1.51% [at 11.6 µM] | activity change, negative = cytotoxicity (HeLa) -21.7% [at 11.6 µM] | activity change, negative = cytotoxicity (Hek293T) 10.3% [at 11.6 µM] | activity change, negative = cytotoxicity (JEG-3) -2.05% [at 11.6 µM] | activity change, negative = cytotoxicity (OV90) -2.03% [at 11.6 µM] | activity change, negative = cytotoxicity (PA-1) -21.3% [at 11.6 µM] | activity change, negative = cytotoxicity (Tov-21-G) -3.13% [at 11.6 µM] | activity change, negative = cytotoxicity (Tov112D) -16.2% [at 11.6 µM]

CC1=C2CC(C)(C)CC2C(O)C2=C(C1)C(=O)OC2O (stereo unspecified)
inactive: outcome (HACAT) | Potency (C33A) | Potency (CAOV3) | outcome (CASKI) | Potency (Es-2) | Potency (HeLa) | Potency (Hek293T) | Potency (JEG-3) | Potency (OV90) | Potency (SKOV3) | Potency (Tov-21-G) | Potency (Tov112D)

CC(C)/C=C1/NC(=O)C(C(C)C)n2c1nc1c(O)cccc1c2=O (stereo unspecified)
inactive: outcome (HACAT) | Potency (C33A) | Potency (CAOV3) | outcome (CASKI) | Potency (Es-2) | Potency (HeLa) | Potency (Hek293T) | Potency (JEG-3) | Potency (OV90) | Potency (PA-1) | Potency (Tov-21-G) | Potency (Tov112D)

COCC1OC(n2cnc3c(=O)[nH]cnc32)C(O)C1O (stereo unspecified)
inactive: outcome (HACAT) | Potency (C33A) | Potency (CAOV3) | outcome (CASKI) | Potency (Es-2) | Potency (HeLa) | Potency (Hek293T) | Potency (JEG-3) | Potency (OV90) | Potency (PA-1) | Potency (Tov-21-G) | Potency (Tov112D)

COc1cc(C2Oc3c(OC)cc(CCCO)cc3C2CO)ccc1O (stereo unspecified)
inactive: outcome (HACAT) | Potency (C33A) | Potency (CAOV3) | outcome (CASKI) | Potency (Es-2) | Potency (HeLa) | Potency (Hek293T) | Potency (JEG-3) | Potency (OV90) | Potency (PA-1) | Potency (Tov-21-G) | Potency (Tov112D)

C[C@]1(O)CC[C@@H]2C(C(=O)O)=CO[C@@H](O[C@@H]3O[C@H](CO)[C@@H](O)[C@H](O)[C@H]3O)[C@@H]21
inactive: outcome (HACAT) | Potency (C33A) | Potency (CAOV3) | outcome (CASKI) | Potency (Es-2) | Potency (HeLa) | Potency (Hek293T) | Potency (JEG-3) | Potency (OV90) | Potency (PA-1) | Potency (Tov-21-G) | Potency (Tov112D)

CCOC(=O)COc1ccc2c(c1)C[C@@H](NC[C@H](O)c1cccc(Cl)c1)CC2
inactive: outcome (HACAT) | Potency (C33A) | Potency (CAOV3) | outcome (CASKI) | Potency (Es-2) | Potency (HeLa) | Potency (Hek293T) | Potency (JEG-3) | Potency (OV90) | Potency (PA-1) | Potency (Tov-21-G) | Potency (Tov112D)

C=C1C2(C)CC3C4(C)OC(C5OC56C4=CC(=O)OC6(C)C)C3(C)C13C(=O)OC(C)C3(O)C2=O (stereo unspecified)
inactive: outcome (HACAT) inactive [at 17.4 µM] | Potency (C33A) | Potency (CAOV3) | outcome (CASKI) | Potency (Es-2) | Potency (HeLa) | Potency (Hek293T) | Potency (JEG-3) | Potency (OV90) | Potency (SKOV3) | Potency (Tov-21-G) | Potency (Tov112D)

COc1ccccc1N1CCN(CCCCNC(=O)c2ccc(-c3cscn3)cc2)CC1
inactive: outcome (HACAT) | Potency (C33A) | Potency (CAOV3) | outcome (CASKI) | Potency (Es-2) | Potency (HeLa) | Potency (Hek293T) | Potency (JEG-3) | Potency (OV90) | Potency (PA-1) | Potency (Tov-21-G) | Potency (Tov112D)
